Several values for one entry are separate records, joined by “and”; a condition that tells them apart may be missing. Equal values may be shown once. Where a name gives a salt, the structure may show the parent alone. Hit rate of the full screen: of about 5,800 compounds, about 620 (11%) showed activity. The sample holds actives, similar compounds and a random draw of the others, so the mix is not that of the screen.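 How the source made its calls: active = score above a cut-off or among the top three wells of a plate; in these data no inactive exceeds 0.85.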
Tested on: primary human hepatic stellate cells (donor 1)
Assay: scaled lipid accumulation score (0 = DMSO-like, 1 = nortriptyline-like); higher = stronger HSC inactivation (lipid re-accumulation), active = hit call of the paper
Settings: 48 h
[1] = library stock concentration: 10 mM
[2] = library stock concentration: 1 mM
[3] = library stock concentration: 2 mM
[4] = library stock concentration: 3.33 mM
[5] = library stock concentration: 80 uM
[6] = library stock concentration: 400 uM
[7] = library stock concentration: 2.6 mM

CC(=O)N(O)[C@@H]1c2cc(C#N)ccc2OC(C)(C)[C@H]1O
scaled lipid accumulation score [1]: ≤ 0 (inactive)

O=C(O)CCC/C=C\C[C@@H]1[C@@H](/C=C/C(F)(F)COc2ccccc2)[C@H](O)C[C@@H]1O [Tafluprost (free acid)]
scaled lipid accumulation score [2]: 0.007 (inactive)

CCCCC[C@H](O)/C=C/[C@@H]1[C@@H](C/C=C\CCCCN(C)C)[C@@H](O)C[C@H]1O [Prostaglandin F2.alpha. dimethyl amine]
scaled lipid accumulation score [2]: ≤ 0 (inactive)

CCCCCCCCCCCCCCCCCCOCC(COP(=O)([O-])OCC[N+](C)(C)C)OC (stereo not given)
scaled lipid accumulation score [1]: ≤ -0.024 (inactive)

O=C(O)CCC/C=C\C[C@@H]1[C@@H](/C=C/C(=O)CCc2ccccc2)[C@H](O)C[C@@H]1O [15-keto-17-phenyl trinor Prostaglandin F2.alpha.]
scaled lipid accumulation score [2]: ≤ 0 (inactive)

CCCCC[C@H](O)/C=C/[C@@H]1[C@@H](C/C=C\CCCC(=O)OCC(O)CO)[C@@H](O)C[C@H]1O (stereo partly drawn) [Prostaglandin F2.alpha.-1-glyceryl ester]
scaled lipid accumulation score [2]: ≤ 0 (inactive)

CCCCCCCC(=O)CC[C@@H]1[C@@H](C/C=C\CCCC(=O)OC(C)C)[C@@H](O)C[C@H]1O [Unoprostone isopropyl ester]
scaled lipid accumulation score [2]: ≤ 0 (inactive)

CN1CCN(Cc2ccc(-c3cnc4[nH]cc(-c5ccc6[nH]ccc6c5)c4c3)cc2)CC1 [listing 1 of 2 here]
scaled lipid accumulation score [3]: 1.3 (active)

O=C(O)c1ccc(-c2c[nH]c3ncc(-c4ccccc4)cc23)cc1C1CCCC1
scaled lipid accumulation score [4]: ≤ -0.009 (inactive) | scaled lipid accumulation score [1]: 0.079 (inactive) and ≤ -0.001 (inactive)

CN1CCN(Cc2ccc(-c3cnc4[nH]cc(-c5ccc6[nH]ccc6c5)c4c3)cc2)CC1 [listing 2 of 2 here]
scaled lipid accumulation score [5]: ≤ -0.001 (inactive) | scaled lipid accumulation score [6]: 0.001 (inactive) | scaled lipid accumulation score [1]: 0.422 (inactive)

NC[C@H]1O[C@@H](n2cnc3c(N)ncnc32)[C@H](O)[C@@H]1O [5'-Amino-5'-deoxyadenosine p-toluenesulfonate salt]
scaled lipid accumulation score [1]: ≤ 0 (inactive)

CCCOc1cc(N)ccc1C(=O)OCCN(CC)CC [Propoxycaine hydrochloride]
scaled lipid accumulation score: ≤ 0 (inactive)

CCN(CC)CCOc1ccc2c(c1)C(=O)c1cc(OCCN(CC)CC)ccc1-2 [Tilorone] [listing 1 of 2 here]
scaled lipid accumulation score (library stock concentration: 4.9 mM): 0.006 (inactive)

CCN(CC)CCOc1ccc2c(c1)C(=O)c1cc(OCCN(CC)CC)ccc1-2 [Tilorone] [listing 2 of 2 here]
scaled lipid accumulation score [1]: 0.879 (active)

FC(F)(F)COCC(F)(F)F [Flurothyl]
scaled lipid accumulation score (library stock concentration: 11 mM): ≤ -0.001 (inactive)

OCCC#Cc1nc(-c2ccc(F)cc2)c(-c2ccncc2)n1CCCc1ccccc1
scaled lipid accumulation score [6]: ≤ -0.005 (inactive) | scaled lipid accumulation score [3]: ≤ -0.005 (inactive) | scaled lipid accumulation score [1]: 0.668 (inactive)

Nc1ncnc2c1ncn2C1CCCO1 (stereo not given)
scaled lipid accumulation score [1]: ≤ 0 (inactive) and ≤ -0.006 (inactive) | scaled lipid accumulation score (library stock concentration: 24.4 mM): ≤ -0.005 (inactive)

O=C(O)C=C1CCCc2ccccc2C1O (stereo not given)
scaled lipid accumulation score [1]: 0.122 (inactive) and 0.034 (inactive)

Cl.O=C(CCCCCN1CCN(c2ccccc2-c2ccccc2)CC1)NC1CCCc2ccccc21 (stereo not given) [LP 12 hydrochloride hydrate]
scaled lipid accumulation score [1]: 0.898 (active)

CC(=O)c1ccc2c(c1)N(CCCN1CCC(CCO)CC1)c1ccccc1S2 [Piperacetazine]
scaled lipid accumulation score: 0.427 (inactive)

COc1ccccc1N1CCN(CCCCN2C(=O)c3ccccc3C2=O)CC1 [NAN-190 hydrobromide]
scaled lipid accumulation score [1]: 0.324 (inactive) and 0.002 (inactive)

CC(=O)c1ccc2c(c1)N(CCCN1CCN(CCO)CC1)c1ccccc1S2
scaled lipid accumulation score [1]: 0.638 (inactive)

CSc1ccccc1N1CCN(CCCCCC(=O)NC2CCCc3ccccc32)CC1.Cl (stereo not given)
scaled lipid accumulation score [1]: 1.06 (active)

CC(=O)Nc1cccc2c1c(Sc1ccc(Cl)cc1)c(C)n2CC(=O)O
scaled lipid accumulation score [4]: ≤ -0.009 (inactive) | scaled lipid accumulation score [1]: 0.195 (inactive)

CC[n+]1c(/C=C/N(C)c2ccccc2)n(-c2ccccc2)c2ccc(-c3nc4ccccc4s3)cc21 [Akt Inhibitor IV]
scaled lipid accumulation score [4]: ≤ 0 (inactive)

CCCCCCCCCCCCCCCCCCCC(=O)NCCO [Arachidoyl Ethanolamide]
scaled lipid accumulation score [2]: ≤ 0 (inactive)

COc1cc(/C=C/C(=O)N2CCCCCCC2)cc(OC)c1OC
scaled lipid accumulation score [1]: ≤ 0 (inactive)

C[C@H]1O[C@@H](O[C@H]2[C@@H](O)C[C@H](O[C@H]3[C@@H](O)C[C@H](O[C@H]4CC[C@]5(C)C6CC[C@]7(C)[C@@H](C8=CC(=O)OC8)CC[C@]7(O)C6CC[C@@H]5C4)O[C@@H]3C)O[C@@H]2C)C[C@H](O)[C@@H]1O (stereo not given in full) [Digitoxin]
scaled lipid accumulation score [7]: 1.2 (active)

C[C@H]1O[C@@H](O[C@H]2[C@@H](O)C[C@H](O[C@H]3[C@@H](O)C[C@H](O[C@H]4CC[C@@]5(C)[C@H](CC[C@@H]6[C@@H]5C[C@@H](O)[C@]5(C)[C@@H](C7=CC(=O)OC7)CC[C@]65O)C4)O[C@@H]3C)O[C@@H]2C)C[C@H](O)[C@@H]1O
scaled lipid accumulation score [1]: 0.599 (inactive)

C[C@H]1O[C@@H](O[C@H]2[C@@H](O)C[C@H](O[C@H]3[C@@H](O)C[C@H](O[C@H]4CC[C@@]5(C)[C@H](CC[C@@H]6[C@@H]5CC[C@]5(C)[C@@H](C7=CC(=O)OC7)CC[C@]65O)C4)O[C@@H]3C)O[C@@H]2C)C[C@H](O)[C@@H]1O [Digitoxin]
scaled lipid accumulation score [1]: 0.545 (inactive)

C[C@H]1O[C@@H](O[C@H]2[C@@H](O)C[C@H](O[C@H]3[C@@H](O)C[C@H](O[C@H]4CC[C@]5(C)C6C[C@@H](O)[C@]7(C)[C@@H](C8=CC(=O)OC8)CC[C@]7(O)C6CC[C@@H]5C4)O[C@@H]3C)O[C@@H]2C)C[C@H](O)[C@@H]1O (stereo not given in full) [Digoxin]
scaled lipid accumulation score [7]: 0.937 (active)

C[C@H]1O[C@@H](O[C@H]2[C@@H](O)C[C@H](O[C@H]3[C@@H](O)C[C@H](O[C@H]4CC[C@@]5(C)[C@H](CC[C@@H]6[C@@H]5C[C@@H](O)[C@]5(C)[C@@H](C7=CC(=O)OC7)CC[C@]65O)C4)O[C@@H]3C)O[C@@H]2C)C[C@H](O)[C@@H]1O [Digoxin]
scaled lipid accumulation score: 1.03 (active) | scaled lipid accumulation score [4]: 1.11 (active) | scaled lipid accumulation score [1]: 0.888 (active) and 0.816 (inactive)

N[C@@H](Cc1ccc(F)cc1)C(=O)O [p-Fluoro-L-phenylalanine]
scaled lipid accumulation score [1]: ≤ -0.07 (inactive)

Nc1nc(-c2ccc(Cl)c(Cl)c2)c(-c2ccncc2)s1 [CGH 2466 dihydrochloride]
scaled lipid accumulation score [1]: 0.001 (inactive)

O=[N+]([O-])c1cc2nc(O)c(O)nc2cc1[N+](=O)[O-]
scaled lipid accumulation score [1]: ≤ -0.07 (inactive) and ≤ 0 (inactive)

CC(C)[C@H](NC(=O)[C@H](CC(=O)O)NC(=O)[C@H](CCCCN)NC(=O)[C@@H](N)CCCN=C(N)N)C(=O)N[C@@H](Cc1ccc(O)cc1)C(=O)O
scaled lipid accumulation score [1]: ≤ 0 (inactive)

CCOC(=O)[C@]12CC1/C(=N\O)c1ccccc1O2 (stereo not given in full)
scaled lipid accumulation score [1]: ≤ 0 (inactive) and 0.015 (inactive)

c1cc2c(cc1C1CCCCC1)c1c3n2CCNC3CCC1 (stereo not given) [Tetrindole mesylate]
scaled lipid accumulation score [1]: ≤ 0 (inactive)

CS(=O)(=O)O.Cc1ccc2c(c1)c1c3n2CCNC3CCC1 (stereo not given) [Pirlindole mesylate]
scaled lipid accumulation score [1]: 0.93 (active)

Cc1ccc2c(c1)c1c3n2CCNC3CCC1 (stereo not given) [Pirlindole mesylate]
scaled lipid accumulation score: 0.472 (inactive)

Cc1cncc2cccc(S(=O)(=O)N3CCCN(C(=O)CN)C[C@@H]3C)c12 [Rho Kinase Inhibitor IV]
scaled lipid accumulation score [4]: ≤ 0 (inactive)

C=CCN(C)CCCCCCOc1ccc(C(=O)c2ccc(Br)cc2)c(F)c1
scaled lipid accumulation score [2]: 0.116 (inactive)

CCCCC/C=C\C/C=C\CCCCCCCC(=O)OCC(COC(=O)CCCCCCCCCCCCCCC)OC(=O)CCCCCCC/C=C\CCCCCCCC (racemic) [1-Palmitoyl-2-oleoyl-3-linoleoyl-rac-glycerol]
scaled lipid accumulation score [2]: 0.03 (inactive)

OC1C[C@@H]2[C@@H](CC[C@@H](O)CCc3ccccc3)[C@H](O)C[C@@H]2O1 (stereo not given in full) [Latanoprost Lactol]
scaled lipid accumulation score [2]: 0.027 (inactive)

COc1cc2ncnc(Nc3cccc(Cl)c3)c2cc1OC [Tyrphostin AG 1478]
scaled lipid accumulation score [1]: 0.882 (active)

COc1cc2ncnc(Nc3ccc(Oc4ccccc4)cc3)c2cc1OC [Src Kinase Inhibitor I]
scaled lipid accumulation score [4]: ≤ 0 (inactive)

COc1cc2ncnc(Nc3cccc(O)c3)c2cc1OC [WHI-P180, Hydrochloride]
scaled lipid accumulation score [4]: ≤ 0 (inactive)

COc1cc2ncnc(Nc3cccc(Cl)c3)c2cc1OC [AG-1478 (Tyrphostin AG-1478)] [listing 1 of 2 here]
scaled lipid accumulation score [1]: 1.07 (active)

COc1cc2ncnc(Nc3ccc(Cl)cc3Cl)c2cc1OC [Ste11 MAPKKK Activation Inhibitor]
scaled lipid accumulation score [4]: ≤ 0 (inactive)

COc1cc2ncnc(Nc3cccc(Cl)c3)c2cc1OC
scaled lipid accumulation score [5]: ≤ -0.016 (inactive) | scaled lipid accumulation score [6]: ≤ -0.016 (inactive) | scaled lipid accumulation score [3]: ≤ -0.016 (inactive) | scaled lipid accumulation score [4]: ≤ 0 (inactive) | scaled lipid accumulation score [1]: 0.749 (inactive) | scaled lipid accumulation score (library stock concentration: 14.2 mM): 0.452 (inactive)

COc1cc2ncnc(Nc3ccc(Oc4ccccc4)cc3)c2cc1OC
scaled lipid accumulation score [1]: 0.029 (inactive)

COc1cc2ncnc(Nc3cccc(Cl)c3)c2cc1OC [AG-1478 (Tyrphostin AG-1478)] [listing 2 of 2 here]
scaled lipid accumulation score [4]: ≤ 0 (inactive)

CCCCCCCCCCCCCCCCOC[C@H](COP(=O)([O-])OCC[N+](C)(C)C)SC(C)=O [2-thio-PAF]
scaled lipid accumulation score [2]: ≤ 0 (inactive)

CN1C(=O)C(c2c[nH]c3ccccc23)=C(c2c[nH]c3ccccc23)C1=O [Bisindolylmaleimide V]
scaled lipid accumulation score [2]: ≤ 0 (inactive) | scaled lipid accumulation score [4]: ≤ 0 (inactive)

C[C@H]1[C@H](C)CC[C@]2(C(=O)O[C@@H]3O[C@H](CO[C@@H]4O[C@H](CO)[C@@H](O[C@@H]5O[C@H](C)[C@H](O)[C@@H](O)[C@H]5O)[C@H](O)[C@H]4O)[C@@H](O)[C@H](O)[C@H]3O)CC[C@]3(C)C(=CC[C@@H]4[C@@]5(C)C[C@@H](O)[C@H](O)[C@@](C)(CO)[C@@H]5CC[C@]43C)[C@H]12 [Asiaticoside]
scaled lipid accumulation score: ≤ 0 (inactive)

From the supplement of paper PMC9135407
